CYP2C9 act: activators of human CYP2C9 | P11712 | activation factor at 5 µM | 96,000 compounds, 1.4% hits | recombinant CYP2C9, luciferin-H conversion, luminescence; hits give high values; factor 1 = untreated enzyme, 0 = blocked;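 active = activation factor of 2 or more for CYP2C9 at a 5 µM dose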;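 note: 0 = sulfaphenazole-blocked wells and 1 = vehicle-only wells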
Cav32 inh: human Cav3.2 channel inhibition, primary screen; O95180; Cav3.2-expressing cells, Fluo-4 calcium fluorescence FDSS; hits give low values; B-score at 10 µM; 100,000 compounds, 4% hits;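 active = single-dose well whose peak fluorescence ratio is a statistical outlier from its plate by either plate-standardised score or position-corrected B-score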
CYP2C19 inh: blocks human cytochrome P450 2C19 | CYP2C19 Supersomes, luciferin-H EGE luminescence, 30 min | P33261 | 96,000 compounds, 21% hits | AID 778 | inhibition, % at 5 µM;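 active = CYP2C19 inhibition above a set limit at 5 µM in the primary screen, cut at about 50% in these data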;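 note: plate controls were negative control wells for no effect and 2.5 mM tranylcypromine positive control for full effect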
Target sequence (P33261 whole entry, looked up): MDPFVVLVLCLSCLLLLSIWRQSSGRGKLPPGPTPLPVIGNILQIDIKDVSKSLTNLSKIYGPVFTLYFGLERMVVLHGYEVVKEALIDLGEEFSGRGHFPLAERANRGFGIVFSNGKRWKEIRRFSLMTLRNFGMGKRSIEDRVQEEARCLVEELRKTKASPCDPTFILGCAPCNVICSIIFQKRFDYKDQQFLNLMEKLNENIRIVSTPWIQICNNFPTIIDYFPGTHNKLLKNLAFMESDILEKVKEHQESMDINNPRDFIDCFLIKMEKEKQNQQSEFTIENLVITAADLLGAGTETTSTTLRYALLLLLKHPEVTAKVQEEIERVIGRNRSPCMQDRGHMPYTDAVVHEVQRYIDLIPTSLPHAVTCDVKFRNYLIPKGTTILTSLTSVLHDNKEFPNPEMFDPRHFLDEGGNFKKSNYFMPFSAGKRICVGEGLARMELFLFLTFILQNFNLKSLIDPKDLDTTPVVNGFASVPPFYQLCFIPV
CYP2C19 act: increases human CYP2C19 enzyme activity; P33261; recombinant CYP2C19, luciferin-H EGE luminescence; hits give high values; 0 = fully inhibited enzyme, 1 = untreated enzyme; activation factor at 5 µM; 96,000 tested, under 10 active; AID 1025;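 active = activation factor of at least 2 at 5 µM in the primary screen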;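 note: 0 = wells with 2.5 mM tranylcypromine and 1 = vehicle-only wells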
CYP2C9 inhib: human CYP2C9 inhibition; P11712; CYP2C9 Supersomes, luciferin-H conversion, luminescence; inhibition, % at 5 µM; 96,000 compounds, 20% hits; AID 777;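 active = blocking of liver enzyme CYP2C9 beyond about 50% at 5 µM, limit read from the data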
Numbers without * were called inactive. This is a sample that favours compounds with a hit; in the whole collection about 27% have one here.

How did CCOC(=O)N1CCN(c2ccc(C(=O)c3cccc(F)c3)cc2)CC1 do in these assays?
CYP2C9 act: 0.2; Cav32 inh: -2.3; CYP2C19 inh: 67*; CYP2C19 act: 0.3; CYP2C9 inhib: 82*

Results for COc1ccc(C2C(C(C)=O)=C(O)C(=O)N2c2ccc(Br)cn2)cc1 (stereo unspecified) ?
CYP2C9 act: 0.9; Cav32 inh: -0.57; CYP2C19 inh: 2; CYP2C19 act: 1; CYP2C9 inhib: 8

What do the screens show for `COc1ccc(OC)c2c1sc(=NC(=O)C(C)(C)C)n2C`?
CYP2C9 act: 0.7; CYP2C19 inh: 44; CYP2C19 act: 0.6; CYP2C9 inhib: 34

How did CCc1ccccc1NC(=O)CC1S/C(=N\c2nccs2)N(CC)C1=O (stereo unspecified) do in these assays?
CYP2C9 act: 0; Cav32 inh: -0.59; CYP2C19 inh: 96*; CYP2C19 act: 0; CYP2C9 inhib: 97*

Results for COc1ccc(C2NC(=O)C(C)S2)cc1 (stereo unspecified) ?
CYP2C9 act: 0.9; Cav32 inh: 0.24; CYP2C19 inh: 45; CYP2C19 act: 0.6; CYP2C9 inhib: 5

What do the screens show for `CCC(C)(C)n1nnnc1C(CC(C)C)N1CCC(C(N)=O)CC1` (stereo unspecified)?
CYP2C9 act: 0.8; Cav32 inh: -0.0022; CYP2C19 inh: -2; CYP2C19 act: 1; CYP2C9 inhib: 17

What do the screens show for `COCCCn1cnc2c(c1=O)c1nc3ccccc3nc1n2CCc1ccccc1`?
CYP2C9 act: 0.4; Cav32 inh: -0.036; CYP2C19 inh: 40; CYP2C19 act: 0.6; CYP2C9 inhib: 58*

How did CCC(=O)N1CCc2cc(S(=O)(=O)NCCN3CCCCC3CC)ccc21 (stereo unspecified) do in these assays?
CYP2C9 act: 1.2; Cav32 inh: 0.057; CYP2C19 inh: 0; CYP2C19 act: 1; CYP2C9 inhib: -17

How did COc1ccc2c(c1)CC(C1(O)C(=O)Nc3ccccc31)C2=O (stereo unspecified) do in these assays?
CYP2C9 act: 0.8; Cav32 inh: 0.046; CYP2C19 inh: 83*; CYP2C19 act: 0.2; CYP2C9 inhib: 18

What do the screens show for `CN(c1ccccc1)S(=O)(=O)c1cc(C(=O)N2CCN(c3ccccn3)CC2)ccc1Cl`?
CYP2C9 act: 0; Cav32 inh: -1.3; CYP2C19 inh: 73*; CYP2C19 act: 0.3; CYP2C9 inhib: 99*

How did Cc1cc(C)nc(NC(=O)c2c(-c3c(Cl)cccc3Cl)noc2C)n1 do in these assays?
CYP2C9 act: 0.8; Cav32 inh: -0.008; CYP2C19 inh: 0; CYP2C19 act: 1; CYP2C9 inhib: 15

Results for COc1ccc2nc(NC(=O)Cc3cccs3)sc2c1 ?
CYP2C9 act: 0.5; Cav32 inh: 0.081; CYP2C19 inh: 33; CYP2C19 act: 0.7; CYP2C9 inhib: 49

How did CCCCn1nnc(NC(=O)Cc2ccc(Cl)cc2)n1 do in these assays?
CYP2C9 act: 1; Cav32 inh: -1.5; CYP2C19 inh: 10; CYP2C19 act: 0.9; CYP2C9 inhib: -4

What do the screens show for `Cc1cc(Cl)ccc1OC(C)C(=O)Nc1ccc(S(=O)(=O)Nc2cnc3ccccc3n2)cc1` (stereo unspecified)?
CYP2C9 act: 0.1; Cav32 inh: -2.6; CYP2C19 inh: -4; CYP2C19 act: 1; CYP2C9 inhib: 88*

What do the screens show for `CC(C)(C)NC(=O)C1CCN(C(=O)c2ccc(Br)cc2)CC1`?
CYP2C9 act: 1; Cav32 inh: 0.6; CYP2C19 inh: -17; CYP2C19 act: 1.2; CYP2C9 inhib: 1

How did O=C(Nc1ccccc1C(=O)Nc1ccc2c(c1)OCO2)c1cccs1 do in these assays?
CYP2C9 act: 0.5; Cav32 inh: 0.034; CYP2C19 inh: -4; CYP2C19 act: 1; CYP2C9 inhib: 46

How did COc1ccc(-c2nnc(N3CCC(C)CC3)c3ccccc23)cc1 do in these assays?
CYP2C9 act: 0.7; CYP2C19 inh: 18; CYP2C19 act: 0.8; CYP2C9 inhib: 27

Results for COc1ccc(C(=O)c2c(C(F)(F)F)oc3c2C(=O)c2ccccc2C3=O)cc1 ?
CYP2C9 act: 0.2; Cav32 inh: -1.4; CYP2C19 inh: 75*; CYP2C19 act: 0.2; CYP2C9 inhib: 78*

What do the screens show for `CCc1nn(C(C)C(=O)NC(C)CCc2ccco2)c(=O)c2cc3occc3n12` (stereo unspecified)?
CYP2C9 act: 0.2; Cav32 inh: 0.11; CYP2C19 inh: 60*; CYP2C19 act: 0.4; CYP2C9 inhib: 77*

What do the screens show for `CCN(CC(=O)Nc1cccc(OC)c1)C(=O)c1ccc(C)s1`?
CYP2C9 act: 0.3; Cav32 inh: 0.98; CYP2C19 inh: 76*; CYP2C19 act: 0.2; CYP2C9 inhib: 72*

What do the screens show for `O=C(CN1C(=O)c2cccc3cccc1c23)Nc1cccnc1`?
Cav32 inh: 0.54

Results for COC(=O)c1ccc(C)c(NS(=O)(=O)c2ccc(OC)cc2)c1 ?
CYP2C9 act: 0.3; Cav32 inh: -2.2; CYP2C19 inh: 100*; CYP2C19 act: 0; CYP2C9 inhib: 70*

How did Cn1nc(-c2ccc(OCC(=O)Nc3cccnc3)cc2)c2ccccc2c1=O do in these assays?
CYP2C9 act: 0.3; Cav32 inh: 1.1; CYP2C19 inh: 8; CYP2C19 act: 0.9; CYP2C9 inhib: 71*

How did Cc1cccc(NC(=S)N(CCN(C)C)C(C)c2ccccn2)c1 (stereo unspecified) do in these assays?
CYP2C9 act: 1; Cav32 inh: 0.013; CYP2C19 inh: 12; CYP2C19 act: 0.9; CYP2C9 inhib: 2

How did CCOc1ccccc1CN1CCN(S(C)(=O)=O)CC1 do in these assays?
CYP2C9 act: 1.1; Cav32 inh: 0.53; CYP2C19 inh: 32; CYP2C19 act: 0.7; CYP2C9 inhib: -10

Results for CCOc1ccc(NC(=O)CNC(=O)c2cn(-c3ccccc3OC)c(=O)c3ccccc23)cc1 ?
CYP2C9 act: 0.1; Cav32 inh: -1.9; CYP2C19 inh: 86*; CYP2C19 act: 0.1; CYP2C9 inhib: 88*

Results for COc1ccc(CNC2CCCCC2C)c(OC)c1 (stereo unspecified) ?
CYP2C9 act: 0.9; Cav32 inh: -0.4; CYP2C19 inh: 62*; CYP2C19 act: 0.4; CYP2C9 inhib: 7

What do the screens show for `CC1CCCCC1NC(=O)CN1C(=O)NC(Cc2ccccc2)(Cc2ccccc2)C1=O` (stereo unspecified)?
CYP2C9 act: 0.8; CYP2C19 inh: 60*; CYP2C19 act: 0.4; CYP2C9 inhib: 20

What do the screens show for `CC(=O)c1ccc(-c2ccccc2[C@H]2[C@H]3C=CC[C@@H](C)[C@@H]3C(=O)N2Cc2ccccc2)cc1`?
Cav32 inh: -0.78

How did Nc1ncnc2c1ncn2CCN1CCOCC1 do in these assays?
CYP2C9 act: 0.5; Cav32 inh: -0.25; CYP2C19 inh: 90*; CYP2C19 act: 0.1; CYP2C9 inhib: 48

Results for O=C(/C=C/c1ccccc1)N1CCN(CC(O)COc2ccccc2)CC1 (stereo unspecified) ?
CYP2C9 act: 1.5; Cav32 inh: 0.43; CYP2C19 inh: 8; CYP2C19 act: 0.9; CYP2C9 inhib: -48

How did CC(C)NC(=S)Nc1ccc(Oc2ccccc2)cc1 do in these assays?
CYP2C9 act: 0.6; Cav32 inh: -4.7*; CYP2C19 inh: 72*; CYP2C19 act: 0.3; CYP2C9 inhib: 40

How did COc1ccc(C2=CC(c3ccc(F)cc3)n3nnnc3N2)cc1 (stereo unspecified) do in these assays?
CYP2C9 act: 0.1; CYP2C19 inh: 52*; CYP2C19 act: 0.5; CYP2C9 inhib: 93*

Screening results: PubChem BioAssay, several laboratories
